Among the data in PubChem BioAssay are composite z-score and z-score values, retold here.

SMILES strings stand for the structures. Activity calls are given as the source filed them.

Test [1] concerns XIP peptide (Xip251-270) binding. The experiment in a line: small-molecule binders of XIP peptide, primary screen, biochemical, small-molecule microarray, fluorescence 635/667 nm, 0.1 µg/mL protein (AID 1182). Conditions: fluorescent protein binding, 635 nm, higher = more signal, called active from +8 up or from −8 down.
In test [2] the test system is XIP peptide (Xip251-270). The experiment in a line: small-molecule binders of XIP peptide, primary screen, biochemical, small-molecule microarray, fluorescence 635/667 nm, 0.5 µg/mL protein (AID 1183). As to conditions: small-molecule microarray binding, fluorescence 635 nm; higher = more signal.
A short description of test [3]: Plasmodium falciparum growth inhibition, primary screen, strain 3D7, DAPI fluorescence, 100 nL (AID 1184).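 Further: parasites grown inside human red blood cells in medium with human serum.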 As to conditions: P. falciparum 3D7 growth, 3 d, higher = more signal.
Test [4] addresses Homeobox protein Hox-A13 (Mus musculus) (UniProt Q62424). The experiment in a line: inhibitors of HoxA13-DNA binding, primary screen, biochemical, fluorescence polarization, labeled oligonucleotide (AID 1185). As to conditions: 15 min, higher = more signal, called active from +8 up or from −8 down. On the technique in general: In fluorescence polarisation assays a small probe gives low polarisation when free and higher when bound to something large.

Homeobox protein Hox-A13 (Mus musculus), sequence (Q62424 whole entry, looked up): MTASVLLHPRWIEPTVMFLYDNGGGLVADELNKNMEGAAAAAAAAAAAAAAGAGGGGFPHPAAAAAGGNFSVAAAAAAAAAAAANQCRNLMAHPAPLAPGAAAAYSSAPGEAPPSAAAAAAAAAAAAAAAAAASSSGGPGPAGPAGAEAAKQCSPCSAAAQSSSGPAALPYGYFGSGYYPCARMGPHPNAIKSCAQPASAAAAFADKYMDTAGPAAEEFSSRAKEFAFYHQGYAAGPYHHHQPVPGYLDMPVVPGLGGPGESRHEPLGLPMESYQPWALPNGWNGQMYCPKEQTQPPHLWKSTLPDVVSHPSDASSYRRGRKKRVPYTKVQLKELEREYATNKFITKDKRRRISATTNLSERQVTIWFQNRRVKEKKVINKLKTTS

As to `COC(=O)CC=C[C@@H](C)[C@@H](C=NO[C@@H]1O[C@H](COC(C)=O)[C@@H](OC(C)=O)[C@H](OC(C)=O)[C@H]1OC(C)=O)NS(=O)(=O)c1ccc(C)cc1`, the composite z-score is -0.0076 (inactive) in test [1] and 0.203 in test [2]. For the same molecule, the z-score was -0.0818 in test [3] and -5.17 (inactive) in test [4].
The corresponding values for `C[C@@H]1CC[C@H]2C(=O)O[C@@H](COc3ccc(C(C)(C)C)cc3)CN2[C@@H]1c1ccc(Br)cc1` are 0.286 (inactive), 0.0087, 0.093 and 0.347 (inactive).
Take `Cn1c(=O)n2n(c1=O)[C@H]1[C@H](O)[C@@H]3O[C@@H]3C(=O)[C@H]1CC2`: the composite z-score in test [1] was 0.151 (inactive); in test [2] it was 0.186. In addition, the z-score in test [3] was 0.551; in test [4], 0.336 (inactive).
`CCOC(=O)NN=C1C[C@@H](O)[C@@H](O)[C@@H]2[C@@H]3C(=O)N(c4ccc(F)cc4F)C(=O)[C@@H]3CC[C@@H]12`: the composite z-score in test [1] was 0.015 (inactive); in test [2] it was -0.0246. Also, the z-score in test [3] was -0.404; in test [4], -1.23 (inactive).
`CO[C@H]1COC(=O)CCC[C@@H](C)[C@H](OC)COC(=O)[C@@H](C)NC(=O)CC=C[C@@H]1C`: the composite z-score in test [1] is -0.157 (inactive); in test [2], -0.0673. For the same molecule, the z-score in test [3] was -1.29; in test [4], -1.94 (inactive).
Take `CO[C@@H]1COC(=O)[C@H](CCSC)NC(=O)CC=C[C@@H](C)COC(=O)[C@H](C)NC(=O)CC=C[C@H]1C`: the composite z-score in test [1] was -0.665 (inactive); in test [2] it was 0.909. Besides, the values for the z-score in test [3] and in test [4] were -0.131 and -0.042 (inactive), respectively.
For `CCCNC(=O)OC[C@H]1O[C@H](CCON=C(C)CCC(=O)OC[C@H]2O[C@H](c3ccccc3)C=C[C@@H]2Oc2ccc(OC)cc2)C=C[C@@H]1Oc1ccc(OC)cc1`, the results for the composite z-score in test [1] and in test [2] were 0.146 (inactive) and -0.138, respectively. Besides, the z-score in test [3] was -0.935; in test [4], -2.1 (inactive).
In the case of `COc1ccc(O[C@@H]2[C@H](O)CO[C@@H]2C=Cc2ccccc2)cc1`, the composite z-score was 0.196 (inactive) in test [1] and 0.592 in test [2]. For the same molecule, the z-score in test [3] is -0.971; in test [4], -0.162 (inactive).
As to `O=C1C[C@@H](O)[C@@H](O)[C@@H]2[C@@H]3C(=O)N(C[C@@H]4CCCO4)C(=O)[C@@H]3CC[C@H]12`, the composite z-score in test [1] was 0.195 (inactive); in test [2], 0.156. Moreover, the z-score was 0.116 in test [3] and 0.195 (inactive) in test [4].
Turning to `CC(C)CON=C1C[C@@H](O)[C@@H](O)[C@@H]2[C@@H]3C(=O)N(c4ccc(F)cc4F)C(=O)[C@@H]3CC[C@H]12`, the composite z-score in test [1] is 0.0163 (inactive); in test [2], 0.37. Besides, the z-score was 0.0017 in test [3] and -0.224 (inactive) in test [4].
For the molecule `CCOC(=O)CCN1C(=O)[C@H]2[C@H]3[C@H](O)[C@H](O)CC(=NOCc4ccccc4)[C@H]3CC[C@H]2C1=O`, the composite z-score in test [1] is -0.207 (inactive); in test [2], -0.0274. Moreover, the z-score in test [3] is 0.172; in test [4], 0.313 (inactive).
With `CC(CCN1CCCCc2nc(C)c(C)cc21)=NO[C@H](C)c1cn([C@H](CO)Cc2ccccc2)nn1`, the results for the composite z-score in test [1] and in test [2] were -0.28 (inactive) and 0.542, respectively. The z-score in test [3] was -1.56; in test [4], -5.13 (inactive).
Take `CCN1C(=O)[C@@H]2[C@H]3C(=CC[C@@H]2C1=O)C1(OCCCO1)[C@H]1O[C@H]1[C@H]3O`: the composite z-score in test [1] was 0.645 (inactive); in test [2] it was 0.689. The z-score in test [3] is -1.63; in test [4], -10.9 (active).
